According to PubChem BioAssay (Tox21):
Unmarked numbers belong to inactive results. Inconclusive results are not listed. A call without a number means that no potency is given here. Calls of active or inactive are those of the source. Unless noted, calls come from the whole dose curve; as a rule, active = well fitted curve in the direction sought with a large enough effect in the repeat runs; inconclusive = weak or mixed curves; inactive = no such curve, though single readings can be large; an effect the other way counts as inactive or inconclusive.

Tests used:
[1] = qHTS assay to identify small molecule antagonists of the sonic hedgehog signaling (Shh) pathway (AID 1259369; calls by dose curve; note: nearly all actives have a fitted effect of over 45% in size; note: potency is the fitted concentration of half-maximal effect)
Method in brief: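 Conditioned medium drives Shh signalling in 3T3Gli1-Luc cells; compounds in DMSO co-applied, 24hr at 37 C, then luciferase luminescence.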

[2] = qHTS assay to identify small molecule agonists of the androgen receptor (AR) signaling pathway in the presence of an antagonist - cell viability counter screen (AID 1259379);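 note: MDA-kb2 human breast cancer cells carrying an MMTV luciferase reporter; series mostly up to about 92 µM; nearly all actives have a fitted effect of over 25% in size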
Method in brief: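 A CellTiter-Fluor read-out measured viability of MDA-kb2 reporter cells (MMTV promoter with AR and GR response elements). Treatment: nilutamide 3.0uM final with compounds at 15 concentrations, 16 hr, 37C, 0% CO2.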

[3] = qHTS assay to identify small molecule agonists of the estrogen receptor beta (ER-beta) signaling pathway - cell viability counter screen (AID 1259380); note: nearly all actives have a fitted effect of over 30% in size
Method in brief: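 Cells used were ER-beta-UAS-bla HEK293T in medium with 2% charcoal-stripped FBS. They were treated for 16 hr at 37C. Viability came from CellTiter-Glo luminescence.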

[4] = qHTS assay to identify small molecule antagonists of the estrogen receptor beta (ER-beta) signaling pathway - cell viability counter screen (AID 1259382); note: series mostly up to about 92 µM; nearly all actives have a fitted effect of over 55% in size
Method in brief: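 Agonist-stimulated (1nM E2) ER-beta-UAS-bla HEK293T cells are incubated with library compounds for 16 hr at 37C. Cell viability is then assessed in the reporter-assay wells by adding CellTiter-Glo and reading luminescence after 30 min.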

[5] = qHTS assay to identify small molecule agonists or antagonists of the thyroid stimulating hormone receptor (TSHR) signaling pathway - wild type cell line counter screen (AID 1259384; calls by dose curve)
Method in brief: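 Wild-type HEK293 cells were plated 18 h at 37 C/5% CO2, pin-dosed with compound plus Ro20-1724 medium, held 30 min at room temperature, then given cAMP-d2 and anti-cAMP-cryptate; fluorescence was read after 1 h. Fifteen concentrations, triplicate.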

[6] = biological target: Thyrotropin receptor (Homo sapiens) (UniProt P16473); test: qHTS assay to identify small molecule antagonists of the thyroid stimulating hormone receptor (TSHR) signaling pathway (AID 1259385; calls by dose curve; note: nearly all actives have a fitted effect of over 20% in size)
Method in brief: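 TSHR-HEK293 cells were plated and held 18 h at 37C/5% CO2, then given compound plus Ro20-1724 and stimulated with TSH at 1.5 ng/mL final. After 30 min at room temperature, cAMP was detected with cAMP-d2/anti-cAMP-cryptate (1 h) by fluorescence.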

[7] = qHTS assay to identify small molecule agonists of the estrogen receptor alpha (ER-alpha) signaling pathway in the presence of an antagonist - cell viability counter screen (AID 1259386);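 note: series mostly up to about 92 µM; cells exposed to compounds for 22 h at 37 °C before the viability read; nearly all actives have a fitted effect of over 30% in size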
Method in brief: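 ICI-182,780 at 10.0nM final accompanies the compound titration (15 concentrations, 22hr, 37C) on VM7Luc4E2 cells. The CellTiter-Fluor fluorescence readout runs in the same wells as the luciferase assay.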

[8] = biological target: Progesterone receptor (Homo sapiens) (UniProt P06401); test: qHTS assay to identify small molecule agonists of the progesterone receptor (PR) signaling pathway (AID 1346784; calls by dose curve; note: nearly all actives have a fitted effect of over 30% in size)
Method in brief: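 Agonist qHTS: compounds pinned onto 3,000 PR-UAS-bla HEK 293T cells per well in charcoal-stripped serum medium, 16hr at 37C, then beta-lactamase activity measured by LiveBLAzer FRET fluorescence after 2 hours at room temperature.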

[9] = biological target: Progesterone receptor (Homo sapiens) (UniProt P06401); test: qHTS assay to identify small molecule antagonists of the progesterone receptor (PR) signaling pathway (AID 1346795; active = well fitted inhibition curve with a large enough effect in the signal ratio in the repeat runs, not every such curve was filed as active; the % refers to the signal ratio; note: potency is the fitted concentration of half-maximal effect)
Method in brief: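 Antagonist mode with agonist R5020 at 1 nM final and 16 hr incubation at 37C. Reporter was beta-lactamase driven by UAS in HEK293T (PR-UAS-bla), 2% charcoal-stripped serum; signal from LiveBLAzer FRET substrate, 2 hr at room temperature.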

[10] = qHTS assay to identify small molecule agonists of the progesterone receptor (PR) signaling pathway - cell viability counter screen (AID 1346799; calls by dose curve; note: nearly all actives have a fitted effect of over 45% in size)
Method in brief: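 Cytotoxicity measured by CellTiter-Glo luminescence (30 min, RT) in the same wells as the PR beta-lactamase agonist read. Those HEK293T cells had 16 h compound treatment at 37 C in 2% charcoal-stripped FBS medium.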

[11] = qHTS assay to identify small molecule antagonists of the TGF-beta/Smad signaling pathway - cell viability counter screen (AID 1346824); note: nearly all actives have a fitted effect of over 50% in size
Method in brief: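 SBE-bla HEK 293T cells were plated overnight at 37 C, then given compounds in DMSO plus TGF-beta1 (added as 0.25 ng/mL solution) for 5 hr. After the bla read, CellTiter-Glo was added to the same wells and luminescence read after 30 min at room temperature.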

[12] = qHTS assay to identify small molecule agonists of the TGF-beta/Smad signaling pathway - cell viability counter screen (AID 1346829); note: top concentration of the series differs between compounds; nearly all actives have a fitted effect of over 45% in size
Method in brief: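 HEK 293T SBE-bla line, 5 hr compound exposure at 37 C, multiplexed CellTiter-Glo viability read by luminescence.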

[13] = qHTS assay to identify small molecule agonists of the TGF-beta/Smad signaling pathway (AID 1346859; active = well fitted activation curve with a large enough effect in the signal ratio in the repeat runs, not every such curve was filed as active; the % refers to the signal ratio; note: series mostly up to about 77 µM)
Method in brief: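 Fluorescence (ex 405 nm; em 460 and 530 nm) was read 2 h after LiveBLAzer FRET substrate at RT. The preceding compound treatment of overnight-plated SBE-bla HEK293T cells lasted 5 h at 37 C.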

[14] = biological target: Thyrotropin-releasing hormone receptor (Homo sapiens) (UniProt P34981); test: qHTS assay to identify small molecule antagonists of the thyrotropin-releasing hormone receptor (TRHR) signaling pathway (AID 1346877; active = well fitted inhibition curve with a large enough effect in the repeat runs, not every such curve was filed as active; note: series mostly up to about 51 µM)
Method in brief: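 Screening used HEK293 cells engineered with TRHR, with a brief 5 min room-temperature compound exposure preceding addition of TRH to 1 nM. The read-out was kinetic calcium-dye fluorescence, concentration-response from 15 doses in triplicate.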

[15] = biological target: Thyrotropin-releasing hormone receptor (Homo sapiens) (UniProt P34981); test: qHTS assay to identify small molecule agonists of the thyrotropin-releasing hormone receptor (TRHR) signaling pathway (AID 1346891; calls by dose curve; note: series mostly up to about 58 µM)
Method in brief: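 Agonist-mode intracellular calcium readout: kinetic fluorescence over 3 min at 1 s intervals after compound addition to TRHR-HEK293 cells (18 h seeded, 2 h dye-loaded at 37 C). Fifteen concentrations, triplicates.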

[16] = qHTS assay to identify small molecule antagonists of the progesterone receptor (PR) signaling pathway - cell viability counter screen (AID 1346798); note: series mostly up to about 92 µM; nearly all actives have a fitted effect of over 50% in size
Method in brief: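 Cytotoxicity read as CellTiter-Glo luminescence (30 min, room temperature) in the same wells as the beta-lactamase readout. HEK293T PR-UAS-bla cells in charcoal-stripped 2% FBS received compound and R5020, then 16 h at 37C, 5% CO2.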

[17] = biological target: Estrogen receptor (Homo sapiens) (UniProt P03372); test: qHTS assay to identify small molecule agonists of the estrogen receptor alpha (ER-alpha) signaling pathway in the presence of an antagonist (AID 1259383; calls by dose curve; note: top concentration of the series differs between compounds; nearly all actives have a fitted effect of over 15% in size)
Method in brief: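 Using VM7Luc4E2 cells seeded 24hr before treatment, antagonist ICI-182,780 (10.0nM final) was added, followed by compounds at 15 concentrations. Plates incubated 22hr; ONE-Glo luminescence quantified reporter activity.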

Sequence of Thyrotropin-releasing hormone receptor (Homo sapiens) (P34981 whole entry, looked up): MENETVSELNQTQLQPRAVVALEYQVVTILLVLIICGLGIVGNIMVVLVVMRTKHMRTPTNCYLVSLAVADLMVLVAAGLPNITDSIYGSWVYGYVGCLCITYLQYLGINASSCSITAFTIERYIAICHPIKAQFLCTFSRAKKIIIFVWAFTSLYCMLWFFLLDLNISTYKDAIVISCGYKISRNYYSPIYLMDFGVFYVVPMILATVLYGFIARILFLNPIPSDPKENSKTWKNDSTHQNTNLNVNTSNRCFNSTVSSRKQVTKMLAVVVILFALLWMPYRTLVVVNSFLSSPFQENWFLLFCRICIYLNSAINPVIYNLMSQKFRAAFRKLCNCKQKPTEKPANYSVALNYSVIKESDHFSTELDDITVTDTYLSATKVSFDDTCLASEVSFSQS
Sequence of Thyrotropin receptor (Homo sapiens) (P16473 whole entry, looked up): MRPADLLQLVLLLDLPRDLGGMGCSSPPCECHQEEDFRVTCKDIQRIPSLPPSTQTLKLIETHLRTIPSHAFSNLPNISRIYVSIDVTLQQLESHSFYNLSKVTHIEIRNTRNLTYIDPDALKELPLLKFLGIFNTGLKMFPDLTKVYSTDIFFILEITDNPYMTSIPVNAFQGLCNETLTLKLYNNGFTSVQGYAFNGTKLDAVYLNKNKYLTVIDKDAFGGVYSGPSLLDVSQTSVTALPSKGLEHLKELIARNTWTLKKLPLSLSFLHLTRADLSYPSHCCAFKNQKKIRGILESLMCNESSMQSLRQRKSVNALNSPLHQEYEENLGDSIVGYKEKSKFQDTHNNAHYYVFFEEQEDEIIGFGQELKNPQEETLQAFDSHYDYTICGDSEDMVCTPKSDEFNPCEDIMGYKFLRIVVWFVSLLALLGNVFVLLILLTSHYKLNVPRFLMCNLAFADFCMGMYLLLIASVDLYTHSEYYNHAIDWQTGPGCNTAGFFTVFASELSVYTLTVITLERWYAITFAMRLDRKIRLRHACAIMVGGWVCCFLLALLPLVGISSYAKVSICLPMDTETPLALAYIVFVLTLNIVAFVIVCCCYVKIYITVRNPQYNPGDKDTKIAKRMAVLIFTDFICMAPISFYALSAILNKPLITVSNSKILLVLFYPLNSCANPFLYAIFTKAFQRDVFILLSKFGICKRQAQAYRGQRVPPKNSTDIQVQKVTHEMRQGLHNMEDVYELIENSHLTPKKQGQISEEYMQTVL
Sequence of Progesterone receptor (Homo sapiens) (P06401 whole entry, looked up): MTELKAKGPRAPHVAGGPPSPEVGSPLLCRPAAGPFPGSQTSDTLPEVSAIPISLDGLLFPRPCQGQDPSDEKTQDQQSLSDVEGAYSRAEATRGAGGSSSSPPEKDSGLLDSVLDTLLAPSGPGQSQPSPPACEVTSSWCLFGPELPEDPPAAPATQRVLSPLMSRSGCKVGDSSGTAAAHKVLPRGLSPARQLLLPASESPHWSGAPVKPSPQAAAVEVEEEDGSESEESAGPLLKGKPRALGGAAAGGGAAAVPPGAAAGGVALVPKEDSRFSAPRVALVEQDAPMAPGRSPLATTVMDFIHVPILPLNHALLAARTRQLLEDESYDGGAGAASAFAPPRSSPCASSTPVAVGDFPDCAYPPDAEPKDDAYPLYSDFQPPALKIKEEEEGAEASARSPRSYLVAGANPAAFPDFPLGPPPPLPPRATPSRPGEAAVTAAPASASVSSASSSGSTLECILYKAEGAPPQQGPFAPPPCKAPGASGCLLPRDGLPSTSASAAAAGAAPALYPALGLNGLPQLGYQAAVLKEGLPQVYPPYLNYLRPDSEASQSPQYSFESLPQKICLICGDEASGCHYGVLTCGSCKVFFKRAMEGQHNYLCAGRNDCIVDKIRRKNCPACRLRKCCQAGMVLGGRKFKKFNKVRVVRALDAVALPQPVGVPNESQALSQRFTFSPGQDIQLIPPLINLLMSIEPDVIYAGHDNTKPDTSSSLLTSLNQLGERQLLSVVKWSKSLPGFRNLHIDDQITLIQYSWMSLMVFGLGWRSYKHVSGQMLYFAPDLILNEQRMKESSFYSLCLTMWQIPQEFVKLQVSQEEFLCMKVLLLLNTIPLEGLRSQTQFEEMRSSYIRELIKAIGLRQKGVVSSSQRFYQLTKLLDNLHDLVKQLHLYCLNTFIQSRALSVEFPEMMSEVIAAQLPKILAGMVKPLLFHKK
Sequence of Estrogen receptor (Homo sapiens) (P03372 whole entry, looked up): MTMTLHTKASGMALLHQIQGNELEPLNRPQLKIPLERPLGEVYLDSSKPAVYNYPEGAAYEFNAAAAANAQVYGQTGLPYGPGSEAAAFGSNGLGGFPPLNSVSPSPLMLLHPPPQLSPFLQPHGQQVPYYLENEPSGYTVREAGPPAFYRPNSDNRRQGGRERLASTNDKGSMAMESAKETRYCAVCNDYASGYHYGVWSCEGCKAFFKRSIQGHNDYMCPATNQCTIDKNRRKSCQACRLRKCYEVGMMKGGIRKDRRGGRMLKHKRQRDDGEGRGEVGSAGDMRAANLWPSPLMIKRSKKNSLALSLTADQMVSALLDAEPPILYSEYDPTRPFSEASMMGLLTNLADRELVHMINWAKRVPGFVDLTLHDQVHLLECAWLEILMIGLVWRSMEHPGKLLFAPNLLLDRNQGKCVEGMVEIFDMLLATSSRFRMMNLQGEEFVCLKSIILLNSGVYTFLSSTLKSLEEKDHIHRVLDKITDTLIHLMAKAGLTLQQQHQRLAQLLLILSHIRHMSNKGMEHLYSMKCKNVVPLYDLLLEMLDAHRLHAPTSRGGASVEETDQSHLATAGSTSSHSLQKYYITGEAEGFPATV

| Structure (SMILES) | Potency [1] | Potency [2] | Potency [3] | Potency [4] | outcome [5] | Potency [6] | outcome [7] | Potency [8] | Potency [9] | Potency [10] | outcome [11] | outcome [12] | outcome [13] | outcome [14] | outcome [15] | Potency [16] | Potency [17] |
| --- | --- | --- | --- | --- | --- | --- | --- | --- | --- | --- | --- | --- | --- | --- | --- | --- | --- |
| C=CC(=O)N1CCOCC1 | inactive | inactive | inactive | inactive | inactive | inactive | inactive | inactive | inactive | inactive | inactive | inactive | inactive | inactive | inactive | – | – |
| CCCCCCCCCCC1CO1 (configuration not stated) | inactive | inactive | inactive | inactive | inactive | – | inactive | inactive | inactive | inactive | inactive | inactive | inactive | inactive | inactive | inactive | – |
| C=C(C)C(=O)OCCC(C)OC(=O)C(=C)C (configuration not stated) | inactive | inactive | inactive | inactive | inactive | – | inactive | inactive | inactive | inactive | inactive | inactive | inactive | inactive | inactive | inactive | inactive |
| CC1=CC(C)C(C=O)C(C)C1 (configuration not stated) | inactive | inactive | inactive | inactive | inactive | – | inactive | inactive | – | inactive | inactive | inactive | inactive | – | – | – | inactive |
| NS(=O)(=O)c1cc2c(cc1Cl)NC(CSCc1ccccc1)=NS2(=O)=O | inactive | inactive | inactive | inactive | inactive | inactive | inactive | inactive | inactive | inactive | inactive | inactive | inactive | inactive | inactive | inactive | – |
| CSc1nc(NC2CC2)nc(NC(C)(C)C)n1 | 1.54 µM (active) | inactive | inactive | inactive | – | – | inactive | inactive | 61.1 µM (active) | inactive | inactive | inactive | inactive | – | – | inactive | – |
| CCCCC1CCCCC(=O)O1 (configuration not stated) | inactive | inactive | inactive | inactive | inactive | inactive | inactive | inactive | inactive | inactive | – | inactive | inactive | inactive | inactive | inactive | – |
| CC(C)CCCC(C)CCCC(C)CCCCC(C)CCCC(C)CCCC(C)C (configuration not stated) | inactive | inactive | inactive | inactive | inactive | inactive | inactive | inactive | inactive | inactive | inactive | inactive | inactive | – | – | inactive | – |
| Cc1onc(-c2ccccc2)c1-c1ccc(S(N)(=O)=O)cc1 | 18.8 µM (active) | inactive | inactive | inactive | inactive | – | inactive | inactive | – | – | inactive | inactive | inactive | inactive | inactive | – | – |
